High-throughput results as filed in PubChem.
Only some compounds are listed: those with a hit (about 3.5% of all), similar ones and a draw of the others.
MITF inh = MITF inhibitors, primary screen, biochemical, AlphaScreen, human; Microphthalmia-associated transcription factor (Homo sapiens), O75030; AlphaScreen MITF homodimerization, bead proximity signal; inhibition, % at 2.6 µM; actives 0.91% (n = 650,000); AID 1259374, 2018; in the data active means inhibition above about 50%;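 further: 0% = vehicle wells with protein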
TEAD-YAP inh = TEAD-YAP interaction inhibition, primary screen, TEAD-YAP interaction inhibitor project, luminescence, HEK-TIYL cells | TEAD-Gal4/YAP UAS-luciferase luminescence | inhibition, % at 9.12 µM | actives 1.4% (n = 640,000) | AID 1259422, 2018; in the data active means inhibition above about 32%;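 further: 0% = median of test compound wells and 100% = reference inhibitor wells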
FBW7 activator = FBW7 E3 ligase activators, primary screen, biochemical, AlphaScreen, human. AlphaScreen FBW7–phospho-cyclin E peptide binding, activator screen. normalized activity (activation), % at 26.1 µM. actives 0.13% (n = 650,000); in the data active means normalized activity above about 1.9%;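 further: purified mutant Fbw7 with reduced substrate affinity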
GPR151 ag = activators of human GPR151, primary screen, cell-based, PathHunter beta-arrestin, luminescence; G-protein coupled receptor 151 (Homo sapiens), Q8TDV0; AID 1508602, 2020; PathHunter beta-arrestin GPR151 cells; actives 1% (n = 650,000); activation, % at 11.2 µM; in the data active means activation above about 4.9%;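 further: 0% = median of compound wells and 100% = cells with positive control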
GPR151 confirm = GPR151 activators, triplicate retest, confirmation, cell-based, PathHunter beta-arrestin, luminescence; shares compounds with GPR151 ag; GPR151 PathHunter beta-arrestin cells, 90 min; % of EA-reagent control over plate median; activation, % at 11.2 µM; 6,700 tested, under 10 active; AID 1508609, 2020;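 active means mean percent activation across replicates above the confirmation screen cutoff of 4.91%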
GPR119 counter = GPR119 activators in beta-arrestin cells, counter-screen for GPR151 activator project, cell-based, PathHunter beta-arrestin, luminescence, triplicate | shares compounds with GPR151 ag | 90 min; 0 = compound-well median, 100 = enzyme-acceptor control | activation, % at 11.2 µM | actives 0.3% (n = 6,700) | AID 1508611, 2020;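 active means mean percent activation in the counterscreen above 29.09%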;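 further: counterscreen on off-target GPR119 to flag nonselective hits from the GPR151 activator screen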
Target sequence (Q8TDV5 whole entry, looked up): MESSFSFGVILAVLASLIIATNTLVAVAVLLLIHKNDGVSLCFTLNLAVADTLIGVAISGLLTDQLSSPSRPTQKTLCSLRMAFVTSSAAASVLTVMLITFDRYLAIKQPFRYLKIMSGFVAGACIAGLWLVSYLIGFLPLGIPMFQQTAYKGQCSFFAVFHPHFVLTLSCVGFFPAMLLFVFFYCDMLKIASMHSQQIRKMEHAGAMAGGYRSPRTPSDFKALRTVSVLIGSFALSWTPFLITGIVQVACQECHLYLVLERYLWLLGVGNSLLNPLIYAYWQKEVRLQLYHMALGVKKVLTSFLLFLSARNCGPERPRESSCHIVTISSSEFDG
* = called active by the depositor; nt = no result given.

SMILES | MITF inh | TEAD-YAP inh | FBW7 activator | GPR151 ag | GPR151 confirm | GPR119 counter
CC(=O)N=C1SCCN1CC(=O)c1ccc(F)cc1 | 0.5 | -7.9 | -0.1 | -0.3 | nt | nt
Cc1cccc(-c2cc(C(=O)Nc3ccc(F)c([N+](=O)[O-])c3)c3ccccc3n2)c1 | -7.5 | -6.8 | -0.2 | 5.7* | 0.6 | 18.1
COc1cccc(CN2CCc3nnc(CCNC(=O)C4CCCO4)n3CC2)c1 (stereo not given) | -15.6 | -9.1 | -0.1 | 6.3* | 0.0 | 5.3
CC(=O)c1ccc(OCC(O)CN2CCCCC2C)cc1 (stereo not given) | -22.2 | 0.0 | 0.1 | 5.2* | -0.7 | -12.2
COc1cc(CN2CCN(c3ccc(F)cc3)CC2)cc(OC)c1OC | 23.9 | 7.4 | 0.0 | -0.3 | nt | nt
O=C(CSc1ccccc1)Nc1cccc(F)c1 | 4.0 | -47.8 | 0.1 | -1.1 | nt | nt
O=C(NCc1nnc2n1CCN(C/C(Cl)=C/c1ccccc1)CC2)c1cccc(F)c1 | -3.7 | 1.6 | -0.1 | 9.2* | 0.5 | 13.7
Cc1cnc(N2CCC(N3CCOCC3)CC2)nc1NCCN(C(C)C)C(C)C | -9.0 | 1.1 | 0.2 | 6.7* | -0.8 | 6.3
COC(=O)CNC(c1ccccc1)c1cc(Br)ccc1NC(=O)CNC(=O)c1ccccc1 (stereo not given) | 17.0 | 0.0 | 0.1 | -0.8 | nt | nt
COc1ccccc1NC(=O)c1cc2ccccc2oc1=Nc1ccc(F)cc1 | -8.9 | -11.5 | 0.1 | -0.6 | nt | nt
CCOC(=O)c1cnc2ccccc2c1Nc1cccc(O)c1 | -0.6 | 4.4 | -0.1 | -0.4 | nt | nt
O=C(Cc1ccc(Cl)cc1)Nc1ccc(C(=O)N2CCCCC2)cc1 | 0.7 | -22.2 | 0.4 | 0.8 | nt | nt
C=CCc1cccc2cc(C(=O)NCCC3=CCCCC3)c(=O)oc12 | 3.4 | 18.9 | 0.4 | -0.6 | nt | nt
N#Cc1c(-c2ccncc2)cc(-c2ccc(Cl)cc2)nc1N | -11.2 | -6.7 | -0.1 | 5.4* | 0.0 | -2.2
Cc1ccc(C(=O)CC(=O)C(=O)Nc2ncccc2O)c(C)c1 | -24.3 | 5.4 | -0.7 | 8.3* | 0.4 | 8.9
O=C(CCC(=O)Nc1ccc(Br)cc1)N/N=C/c1ccc(F)cc1 | 11.1 | 9.9 | 0.0 | 6.4* | 0.2 | -3.4
CC(=O)Nc1ccc(Nc2c(-c3ccc4c(c3)OCC(=O)N4)c(=O)c2=O)cc1 | -5.5 | 3.6 | -0.1 | 8.7* | -0.4 | -0.7
COc1ccc(OC)c(C(=O)CC2(O)C(=O)Nc3ccc(Br)cc32)c1 (stereo not given) | -2.9 | -16.6 | -0.2 | 5.8* | 0.5 | -5.5
COc1cc(Nc2cc(N3CCN(c4ccccn4)CC3)ncn2)cc(OC)c1OC | -9.1 | -13.4 | 0.4 | -0.9 | nt | nt
COc1cc(OC)c(OC)cc1CN1CCN(Cc2ccccc2Br)CC1 | 39.6 | 3.1 | -0.5 | -1.4 | nt | nt
CCN(C(=O)CCl)c1nc(-c2ccc(Cl)cc2)cs1 | 5.4 | -25.6 | -0.1 | 1.2 | nt | nt
CN(C)N1C(N)=C(C#N)C(c2cccc(Cl)c2Cl)C2=C1CCCC2=O (stereo not given) | -7.8 | -18.1 | 0.2 | 5.1* | -0.1 | 1.7
c1ccc(CN2CCC(Nc3nc(Nc4ccc5ncccc5c4)nc4c3ncn4-c3ccsc3)CC2)cc1 | -5.5 | 2.4 | -0.1 | 5.5* | 0.1 | -12.5
COc1ccc(N=c2scc(-c3ccc(OC)c(OC)c3)n2CCCO)cc1 | 19.9 | 6.0 | -0.4 | -0.4 | nt | nt
Cc1ccc(-c2noc(C3CCCN(S(=O)(=O)c4ccc5ccccc5c4)C3)n2)o1 (stereo not given) | -3.0 | -2.0 | -0.3 | 1.0 | nt | nt
SMILES | MITF inh | TEAD-YAP inh | FBW7 activator | GPR151 ag | GPR151 confirm | GPR119 counter
O=C(CCSc1ccccc1)Nc1nc2ccccc2s1 | 11.6 | -32.6 | -0.1 | 5.0* | -0.5 | 4.3
CC(=O)Nc1ccc(NC(=O)c2cnc(-c3ccccc3)s2)cc1 | 5.7 | -5.8 | -0.1 | 5.9* | -0.9 | -12.0
Cc1ccc(C(=O)NC2=NCCS2)cc1 | 2.2 | -66.8 | 0.0 | -2.1 | nt | nt
COC(=O)[C@H](Cc1ccccc1)NC(=O)c1cc(COc2c(F)cccc2F)on1 | 12.6 | -31.2 | 0.0 | 5.6* | 0.6 | -4.9
COC(=O)C[n+]1csc2ccccc21 | 14.5 | 5.6 | -0.5 | 7.8* | 0.4 | 4.5
Cc1cc(C)cc(NC(=O)c2ccc(Cl)c(Cl)c2)c1 | -13.8 | -11.3 | -0.1 | 5.4* | -0.5 | -3.6
CCN(c1ccccc1)S(=O)(=O)c1ccc(-n2cccn2)cc1 | -0.7 | 1.8 | 0.1 | 9.0* | 0.2 | 0.7
Cc1cc2nc3c(=O)n(C4CCCCCC4)c(=O)[nH]c3nc2cc1N | 5.4 | -20.4 | 0.6 | 5.1* | 2.4 | 8.1
O=C(NCCCN1CCOCC1)c1ccc2c(=O)n(-c3cccc(C(F)(F)F)c3)c(=S)[nH]c2c1 | -2.5 | 2.3 | -0.4 | -0.8 | nt | nt
Nc1nc(SCc2ccc(F)cc2)nn1CC(=O)Nc1ccccc1F | 25.7 | -3.8 | -0.1 | 6.3* | 0.3 | -4.9
CCCCCn1c(SCC(=O)OCC)nc2cc(C(=O)NC3CCCCC3)ccc2c1=O | -7.5 | 1.1 | -0.3 | 5.4* | -0.2 | 4.1
O=C(Nc1ccc(Cl)c(Cl)c1)c1cccc(Br)c1 | 4.8 | -27.2 | 0.3 | 1.2 | nt | nt
Fc1ccc(CSc2ccc3nnc(-c4cccnc4)n3n2)cc1 | -1.9 | -15.7 | -0.5 | 5.3* | 0.5 | 1.0
COc1ccc2cc3c(N)nn(C(=O)c4cccc([N+](=O)[O-])c4)c3nc2c1 | 7.3 | 20.8 | -0.1 | -0.6 | nt | nt
Cc1cc(S(=O)(=O)NC(C)C)ccc1OCC(=O)O | -3.6 | -1.0 | -0.2 | 0.9 | nt | nt
Cc1cc2nc(-c3cccc(NC(=O)C(C)C)c3C)oc2cc1C | -11.5 | 0.4 | -0.1 | 0.7 | nt | nt
O=C(CCCc1ccccc1)Nc1ccc(Br)cc1C(=O)O | 8.7 | 0.7 | 0.1 | 5.9* | -0.2 | -6.5
Cc1cccc2sc(N(Cc3ccccn3)C(=O)CCOc3ccccc3)nc12 | -6.3 | -13.8 | 0.3 | 5.8* | -0.2 | 2.6
Cc1cc(N2C(=O)C3CCCCC3C2=O)ccc1[N+](=O)[O-] (stereo not given) | 14.1 | 17.6 | 0.1 | 1.2 | nt | nt
COc1ccc(C2Oc3c(OC)cccc3C3CC(c4ccco4)=NN32)cc1OC (stereo not given) | 1.8 | -64.5 | 0.0 | 7.6* | -0.8 | -2.0
CC1CCCCC1NC(=O)CNC(=S)N(Cc1cccs1)C1CCCCC1 (stereo not given) | -15.2 | -13.6 | 0.1 | -0.2 | nt | nt
CCc1cccc(CC)c1NC(=O)CN1C(=O)NC2(CCCCC2C)C1=O (stereo not given) | -4.7 | 0.0 | -0.1 | 6.2* | 0.7 | 0.1
C=CCC(O)(CC=C)C(C)NC(=O)CCc1nnc(CCc2c[nH]c3ccccc23)o1 (stereo not given) | 5.9 | 0.7 | 0.1 | 0.2 | nt | nt
